Screening data deposited in PubChem BioAssay by National Center for Advancing Translational Sciences (NCATS).
Compounds with a hit are over-represented: about 12% of the library has one in this group of screens.
HP1b chromo inh: HP1-beta chromodomain-methylated histone interaction inhibition; AlphaScreen HP1-beta / biotin-H3K9me3 peptide binding; Potency, µM (series often up to 114 µM), inactives show top-dose activity change, negative = inhibition, actives largely listed as inhibitors; hit rate 0.56% among 390,000; AID 540317; further: potency means the concentration at half of the fitted maximal effect; nearly all actives have a fitted effect of over 70% in size
Target sequence (P83916 whole entry, looked up): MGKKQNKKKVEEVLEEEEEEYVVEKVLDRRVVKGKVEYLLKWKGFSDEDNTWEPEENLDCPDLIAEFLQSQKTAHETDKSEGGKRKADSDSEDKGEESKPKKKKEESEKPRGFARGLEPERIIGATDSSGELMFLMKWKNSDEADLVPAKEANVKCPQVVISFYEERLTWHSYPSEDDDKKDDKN
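Compound inhibition of the preformed complex between 50 nM HP1-beta and 50 nM biotinylated H3K9me3 peptide was read by AlphaScreen. Buffer was PBS pH 7.4 with 0.01% Tween-20. Incubations ran 30 min at room temperature, with 10 ug/mL donor/acceptor beads.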
PLK1 PBD inh: inhibitors of human PLK1 polo-box domain binding | P53350 | Plk1 PBD binding of FITC phosphopeptide, fluorescence polarization | Potency, µM, for inactives: max response, negative = inhibition, most hits filed as inhibitors | hit rate 2.8% among 360,000; further: potency means the concentration at half of the fitted maximal effect; series mostly up to about 57 µM; on the % scale 0 is the no-effect control and ±100 the full control effect; nearly all actives have a fitted effect of over 65% in size
PI5P4Ka inh: blocks human PI5P4K alpha kinase activity; P48426; PI5P4Kalpha enzyme, ADP-Glo luminescence, 60 min; active compounds read low; max response, %; hit rate 1.2% among 330,000; AID 652105; active means max response of -50% or lower; inconclusive means between -30% and -50%; inactive means -30% or higher; further: value at the top dose of about 77 µM; on the % scale 0 is the no-effect control and ±100 the full control effect
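Single end-point luminescence (ADP-Glo) quantified ADP from PI5P4Kalpha turnover; ATP 5 microM final, 1 h at RT, 0.1% CHAPS and 0.28 mM EGTA in HEPES pH 7.4.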
G9a block: G9a (human) methyltransferase inhibition | G9a H3K9 monomethylation, AlphaScreen, 2 h | hit rate 8.8% among 350,000 | Potency, µM (highest dose often 102 µM), for the others: top-dose activity, negative = inhibition, hits mostly inhibitors | Q96KQ7; further: potency means the concentration at half of the fitted maximal effect; on the % scale 0 is the no-effect control and ±100 the full control effect; nearly all actives have a fitted effect of over 75% in size
Target sequence (Q96KQ7 913-1193 limits assumed): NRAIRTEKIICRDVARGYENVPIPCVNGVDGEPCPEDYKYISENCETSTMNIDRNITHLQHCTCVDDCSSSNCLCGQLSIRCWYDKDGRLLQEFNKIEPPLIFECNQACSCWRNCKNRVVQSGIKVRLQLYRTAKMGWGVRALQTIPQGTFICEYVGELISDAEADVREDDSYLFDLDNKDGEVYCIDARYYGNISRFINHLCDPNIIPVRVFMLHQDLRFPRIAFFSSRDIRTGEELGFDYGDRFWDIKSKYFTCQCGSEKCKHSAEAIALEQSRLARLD
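Readings reflect AlphaScreen signal from monomethyl-H3K9 antibody detection. HMT at 20 nM; substrate b-H3K9 500 nM; cofactor SAM 20 uM; 2 h RT reaction; compounds tested as titrations in qHTS with 15 min preincubation.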
JMJD2A Tudor: blocks the human JMJD2A Tudor domain | O75164 | AlphaScreen JMJD2A-Tudor / H3K4me3 peptide binding | Potency, µM (series often up to 114 µM), without a hit: top-dose activity change, negative = inhibition, hits mostly inhibitors | hit rate 4.4% among 390,000; further: potency means the concentration at half of the fitted maximal effect; on the % scale 0 is the no-effect control and ±100 the full control effect; nearly all actives have a fitted effect of over 50% in size
BAZ2B block: inhibitors of human BAZ2B bromodomain; Potency, µM (highest dose often 114 µM), for the others: at the highest dose activity change, negative = inhibition, actives largely listed as inhibitors; Q9UIF8; AlphaScreen BAZ2B-H3K14Ac peptide displacement; hit rate 4.4% among 360,000; AID 504333; further: potency means the concentration at half of the fitted maximal effect; on the % scale 0 is the no-effect control and ±100 the full control effect; nearly all actives have a fitted effect of over 60% in size
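In this displacement format the biotinylated H3(5-23) peptide acetylated at Lys14 serves as ligand at 50 nM, with BAZ2B at 50 nM in PBS pH 7.4 containing 0.01% Tween-20. Donor and acceptor beads are 10 ug/mL final.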
The depositor's hits bear a star; ? = inconclusive; . = no result shown; ! = a repeat was not active; [ ] = another dose, or the depositor's remark. Unless noted, the call rests on the fitted dose curve; in most records, active means well fitted curve in the direction sought with a large enough effect; inconclusive means small, poorly fitted or top-dose-only effect, or another doubt; inactive means no such curve, though single readings can be large; an effect the other way counts as inactive or inconclusive.

SMILES	HP1b chromo inh	PLK1 PBD inh	PI5P4Ka inh	G9a block	JMJD2A Tudor	BAZ2B block
COc1ccc(S(=O)(=O)N(CC(=O)NCc2ccncc2)c2ccc(C)cc2)cc1Br	0.2%	-5.5%	1.0	-14.7%	-17.9%	-5.2%
CC(C)(C)NC(=O)C(C1CC1)n1c(-c2ccccc2)nc2ccccc21 (configuration not stated)	.	0.1%	-1.0	.	.	.
CCOC(=O)C1(Cc2cccc(OC)c2)CCN(Cc2cccc(OC)c2OC)CC1	25.5%	-3.0%	-1.8	-0.4%	-6.0%[11.4 µM]	-20.1%
COC(=O)c1sc(NC(=O)c2ccc(C)o2)nc1C	19.2%	-13.2%	1.7	3.4%[59 µM]	-18.8%	-4.5%
COc1cc2nc(C3CCC3)n(NC(=O)C(OC(C)=O)c3ccccc3)c(=O)c2cc1OC (configuration not stated)	21.1%	-5.4%	.	-8.2%[59 µM]	-9.2%	.
Cc1cc(C)c2c(=O)n(CC(=O)N3CCC(N4CCCCC4)CC3)sc2n1	3.55µM*	2.99µM*	-80.7*	1µM*	3.16µM*	2.7%
CC(=O)c1cc(C#N)c(Oc2cc(C)cc(C)c2)nc1C	6.2%	11.9µM*	-24.6	14.3%[59 µM]	-29.5%[11.4 µM]	-5.9%
Fc1cccc(/C=N/Nc2nncc3ccccc23)c1	17.4%	21.2µM*	-11.9	11.2%	20µM*	-33.9%
CCN(CC(=O)NCc1ccc(F)cc1)C(=O)CN1CCN(c2ccc(OC)cc2)CC1	17.8µM*	1.8%	-5.0	7.94µM*	0.891µM*	17.8µM*
CC(C)CC(=O)Nc1cccc(-c2cn3cccnc3n2)c1	20.5%[57 µM]	.	.	4.9%[59 µM]	-3.9%	1.9%
c1ccc(-c2nnc(-c3ccccn3)s2)nc1	-15.5%	21.2µM*	-2.8	-117.0%[59 µM]	?	?
CCCCCCCc1ccc(-c2ccc(O)cc2)nc1	?	23.8µM*	4.8	22.2%	-9.8%[11.4 µM]	-36.8%
N#C/C(=C\c1ccc(OCc2ccccc2)cc1)C(N)=O	?	9.47µM*	-63.0*	-27.9%	14.1µM*	0.8%
COc1ccc(NC(=O)C2=C(C)Nc3nc(SCc4ccccc4C)nn3C2c2cc(OC)c(O)c(OC)c2)cc1 (configuration not stated)	32.5%	.	.	-25.8%[59 µM]	-9.9%	79.4µM*
Cc1nc2ccccc2c(=O)n1NC(=O)c1ccc([N+](=O)[O-])cc1	-2.3%	?	2.3	-50.4%	8.91µM*	.
c1coc(-c2nnc(-c3ccco3)nn2)c1	44.7µM*	-11.2%	-79.3*	20µM*	25.1µM*	20µM*
CS(=O)(=O)N1CCc2ccc(NC(=O)C3CCCO3)cc2C1 (configuration not stated)	52.4%	-3.3%	0.8	79.4µM*	-11.7%	-9.9%
Cc1ccc(C(=O)c2cc3c(cc2[N+](=O)[O-])OCCO3)cc1	-17.9%	-6.6%	-1.1	?	?	56.2µM*
Nc1cc([N+](=O)[O-])ccc1Nc1ccccc1	-32.6%	-4.7%	1.4	39.8µM*	?	?
Cc1c(C(=O)Nc2nc(-c3ccc(F)cc3)ns2)oc2ccc(Cl)cc12	4.4%	.	.	?	-21.7%	-0.2%
CCOc1ccc(NS(=O)(=O)c2ccc3[nH]cc(C(=O)N4CCCCCC4)c(=O)c3c2)cc1	36.0%	.	.	-3.1%[59 µM]	-18.3%	.
CCc1ccc(C(=O)C(C)CN2CCCCC2)cc1 (configuration not stated)	.	.	.	-48.9%[12.7 µM]	.	.
CCc1cccc(CC)c1NC(=O)CCS(=O)(=O)c1ccc(Br)cc1	36.9%	.	.	-17.9%[59 µM]	-9.7%	3.4%[57.1 µM]
NS(=O)(=O)c1cc(C(=O)O)cc(N2CCCC2)c1Oc1ccccc1	9.7%	-6.2%	-0.4	17.8µM*!	-10.1%	5.4%
CCCCNC(=O)Nc1ccccc1C(=O)NCCC	25.3%	-3.3%	.	17.1%[59 µM]	-9.2%	-2.9%
SMILES	HP1b chromo inh	PLK1 PBD inh	PI5P4Ka inh	G9a block	JMJD2A Tudor	BAZ2B block
Cc1ccc(NC(=O)COC(=O)Cn2cnc3ccccc32)cc1S(=O)(=O)N(C)C	22.6%	-4.2%	-2.9	50.1µM*	-13.8%	-32.4%
OC(c1ccccc1)(c1ccccc1)C1CCN(CCCOc2ccc3c(c2)CCCC3)CC1	.	-6.2%	-0.9	.	.	.
COc1ccc2cc(C3CC(c4ccco4)=NN3S(C)(=O)=O)c(Cl)nc2c1 (configuration not stated)	?	-17.5%	?	.	-21.6%	?
O=C(O)CCN1C(=O)/C(=C2\C(=O)N(Cc3ccc(F)cc3)c3ccccc32)SC1=S	28.2µM*	18.9µM*	0.7	15.8µM*	25.1µM*	2.51µM*
COc1ccc(/C=N/N=C2\SCC(=O)N2c2c(C)n(C)n(-c3ccccc3)c2=O)cc1OC	27.9%	-7.5%	1.9	8.91µM*	-8.6%	?
COc1ccc(N2Cc3cccc(C(=O)Nc4cc(C)cc(C)c4)c3C2=O)cc1	-1.1%	.	.	-30.4%[59 µM]	?	?
